Among the data in the supplement of paper PMC6555819 are PBM binding z-score values, retold here.

The test relates to VDR:RXRa (NR concentration 270 nM, RXRa partner concentration 90 nM). Nature of the test: PBM binding z-score (relative to random genomic background probes); higher = stronger binding; sequences stand for … in GC…GCGATTGACAGCGTAGAATGAAGG
Here is the method: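 Protein-binding microarray (Agilent 4x180K custom design, double-stranded 60-nt probes: 5' GC cap, 34-nt variable region, 24-nt constant primer region; full probe sequence given). Purified or IVT nuclear receptor:RXRα heterodimers (3:1 NR:RXRα, mostly 270:90 nM) or homodimers were incubated for 1 h in PBS with 2% milk and no ligand, then detected with Alexa488 antibodies. Fluorescence from o1-orientation probes (~5 replicates averaged) was converted to z-scores against 500 random hg19 background probes. Variable regions are seed direct-repeat (DR0–DR5) sites, all their single-nucleotide variants and half-site ablations.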
Consider CATACAGGATCAGCTAGGCCAGAGTAGGGACGGC, for which the PBM binding z-score is -0.514. With CGAACTAGGTCATTGACAGGACCGTGAATAGTAA the figure was 1.51; with AGACTGAGGTTATTAAGATCAGGGAATTGCGGTC, 2.39; with CCTACTTGGCCAAAGGTCATTGATTCCAATGCTC, 4.62. Take CCAAGCAGGCCAATCTGGGTCACTCAAGGCTTGA: the PBM binding z-score is 0.733. With AGTCAAAGTTCACTAGGTAACGGAAGATTCAGCT the figure was 3.97.

CGAACTAGGTCATTGAGAGGACAGTGAATAGTAA showed a PBM binding z-score of 2.92. On to CCTACTGGGCCAAGGTCATTAATCAGTCAAAGCA, for which the PBM binding z-score was found to be 2.84. With CTCGAAAGGTCGTGCTCAGGTGATTATACCAAAC, the PBM binding z-score was 3.58.

Sequence ACTAGCGGGCCAAGTTTGGGTCACTCAAACAAAG had a PBM binding z-score of 0.318. The sequence TAGCCTAGGTCATTGGCCAGTATACCACGCGAAC yielded a PBM binding z-score of 2.18. ATATGTAGGTTACATCCGGGTCATTCCGGCTATG displayed a PBM binding z-score of 3.88. In turn, CAGCCTAGGTCAGGGCTAGTATAGGAGGAACGTT registered a PBM binding z-score of -0.00307. With CGTGCAAGGTCAATGCTAGGTCAGTGAAAGCATT the figure was 5.24; with GCTTGTAAATCAAGGTTAAGAAAGACTAAGCTAA, 0.379; with AGAACGAGGGCAATGAGTTGGTAGCACGGGTGGC, 4.09. With ACTATCAGTTGACTTAGGGCAACCGATACGACGC the figure was 0.408. Next, GAAACGAGGGCAAAGTTGATAGCATCTGTCGACG: 1.69. Regarding GCAGACAGGTGAAGCGCAGGTAACTCAGGGTGGC, the PBM binding z-score was -0.67.

The sequence TATACAGGGTCGAAGGCCAGAGTACGAATGTCGA displayed a PBM binding z-score of 1.56. For AATACAGGGTCACTAGACCAGAGTAGGTACGAAT, the PBM binding z-score was determined as 3.98.

The sequence ATATGTAGGTTACCTCCGGGTCATTCAGGCTATG registered a PBM binding z-score of 4.01.

AGTCAAAGTTCACTAGGTAACGTCAGATTCAGCT: the PBM binding z-score came to 3.95. With CCAACTGGGGCAGAAAGGTTACCATACCATCCGG the figure was 0.976; with CCTACTGGGCCACGAAAGGACATTGATTCAGTGA, -0.289; with CTACCAAGGCGAACAAGGTCGTTGATTACTATTC, 2.59. With AATACAGGGTCATCGTAGGCCAGAGCACGCACAG the figure was 5.2. With AATACAGGGTCACTAGGCTAGAGTAGGTACGAAT, the PBM binding z-score was 4.05. With GCATATAGGTAATACATGGTGAAAGTCCGATTGT the figure was -0.0137; with TCTTGGAGGACACGAAAGGTCAGAGCTCGACATC, 3.58; with TCTGCTAGGTCAACGATGGTGAGCTAATCTGCTA, 1.15.

In the case of AGAACGAGGGCAATGAGTTGATAGCTCGGGTGGC, the PBM binding z-score was determined as 4.8. CCGACTGGGGCATAAGGTTACCATAAGCCAGCCC: the PBM binding z-score was -0.0909.

For TCATATGGGTAAAGGTGAAAGTCGAACGATATGA, the PBM binding z-score is 0.608. Next, TCTGCTAGGTCAGTTGGTCGGCTAACGAGCTGCC: 0.0498; CGTCCAAGGTCAGCACGTCAGTGAAAGCGACGTG: 2.46; TCTATTAGTTGATTCGGGCAACCGAAACAGCGGA: 0.506.

With ACTTACGGGTCAACGATGTTATAGCACGCGTATA, the PBM binding z-score was 4.93. Consider TCATATAGGTAAATGCCAGGTGAAAGTCCGATCT, for which the PBM binding z-score amounted to 1.12. For the sequence GTACCAACGTGAATAGGTCGTTGATGAGTAGGCG, the PBM binding z-score is -0.204.
